# From PubChem BioAssay (Tox21)
# Records with an inconclusive call do not appear. Unmarked numbers belong to inactive results. Calls come from the whole dose curve.
# Experiment: qHTS assay to identify small molecule agonists of the endoplasmic reticulum stress response signaling pathway - cell viability counter screen (AID 1159517); note: nearly all actives have a fitted effect of over 50% in size
# Conditions: ESRE-bla HeLa viability, CellTiter-Glo luminescence, 5 h; series mostly up to 61 µM; activity change, negative = cytotoxicity: at the top concentration
# Source text: U.S. Tox21 Program National Center for Advancing Translational Sciences [NCATS] NIH Chemical Genomics Center [NCGC] U.S. Environmental Protection Agency [EPA] National Institutes of Environmental Health Sciences [NIEHS] National Toxicology Program [NTP] U.S. Food and Drug Administration [FDA] Tox21 Assay Overview: Endoplasmic Reticulum (ER) plays an important role in cellular signaling, protein folding/maturation, stress response, lipid biosynthesis, calcium storage and release etc. Under stress conditions, proteins in ER misfold or unfold, and leading to the expression of ER stress responsive genes. ER stress has been associated with a variety of pathophysiological conditions such as cancer, inflammation, neurodegenerative diseases, diabetes, ischemic heart disease etc. To identify the compounds that induce ER stress response, an ER stress reporter cell line, CellSensor ESRE-bla HeLa (Life Technologies, Carlsbad, CA) containing a beta-lactamase reporter gene under control of the Endoplasmic reticulum Stress Response Element (ESRE) was used to screen Tox21 10K compound library. The cytotoxicity of the Tox21 compound library against the ESRE-bla HeLa cell line was tested in parallel by measuring cell viability using the CellTiter-Glo assay in the same wells.
# Tox21 Assay Protocol Summary: ESRE-bla HeLa cells were dispensed at 1,500 cells/6 uL of assay medium per well into black wall/clear-bottom 1536-well plates using a Multidrop Combi (ThermoFisher Scientific, Waltham, MA) dispenser. After the assay plates were incubated at 37 C and 5% CO2 for an overnight, 23 nL of compounds dissolved in DMSO, positive controls or DMSO only was transferred to the assay plate by a Pintool station (Kalypsys, San Diego, CA). The assay plates were incubated at 37 C and 5% CO2 for 5 hr. One uL of LiveBLAzer B/G FRET substrate (Life Technologies) was added using a FRD (Flying Reagent Dispenser, Aurora Discovery, San Diego, CA) and the plates were incubated at room temperature for 2 hr. Fluorescence intensity (405 nm excitation, 460 nm and 530 nm emissions) was measured using an Envision plate reader (PerkinElmer, Shelton, CT). For cytotoxicity, 4 ul/well of CellTiter-Glo reagent was added into the assay plates using an FRD. After 30 min incubation at room temperature, the luminescence intensity was measured using a ViewLux plate reader (PerkinElmer).
# % is set by controls: 0 for no effect and ±100 for the full control effect.
row,SMILES,"activity change, negative = cytotoxicity"
1,CN(C1CCCCC1)S(=O)(=O)c1ccccc1N,-10.9%
2,COCC(=O)Nc1c(I)c(C(=O)NCC(O)CO)c(I)c(C(=O)N(C)CC(O)CO)c1I (stereo not given),-6.57%
3,CC(=O)N(CC(O)CO)c1c(I)c(C(=O)NCC(O)CO)c(I)c(C(=O)NCC(O)CO)c1I (stereo not given),10.2%
4,O=C1c2ccccc2-c2ccccc21,-16.2% [at 78.8 µM]
5,CCCO,-8.98%
6,C=CCCCCCCCCCCC,-0.545% [at 6.95 µM]
7,NC(=O)NNC(N)=O,1.42%
8,CC(=O)OCCCc1ccccc1,-18%
9,NCCc1ccn[nH]1,11.7%
10,Nc1cc(S(=O)(=O)O)ccc1S(=O)(=O)O,3.78%
11,CC(C)(C)c1ccc(C=O)cc1,-2.39%
12,Cc1ccccc1C(=O)N1CC/C(=N\OS(=O)(=O)O)c2ccc(Cl)cc21,-4.29%
13,CCCOC(=O)CCCCC(=O)OCCC,2.18%
14,CCCCCCCCCCCCC,21.2%
15,CCC1COC(=O)O1 (stereo not given),-4.38%
16,C=C(C)C(=O)OC,-9.12%
17,CCCCCCCCC(=O)OCC,28.6%
18,FC(F)(F)/C(=N\OCC1OCCO1)c1ccc(Cl)cc1,-2.9%
19,CCCCC(CC)CNC(=O)CC(C)OC(=O)CCC(=O)O (stereo not given),4.72%
20,Cc1ncc([N+](=O)[O-])n1CC(O)CCl (stereo not given),-20.1%

row,SMILES,"activity change, negative = cytotoxicity"
1,COC(=O)CCC(=O)O,2.84%
2,Nc1cc(C(=O)O)ccc1Cl,8.16%
3,O=C(CN1CCN(Cc2ccc3c(c2)OCO3)CC1)N1c2ccccc2Sc2ccccc21,1.05%
4,OC[C@@H](O)[C@H](O)[C@@H](O)[C@@H](O)CO,11.2%
5,CC(C)SCc1ccco1,0.98% [at 28.5 µM]
6,COc1cc2c(Nc3ccc(Br)cc3F)ncnc2cc1OCC1CCN(C)CC1,-25.6%
7,CCCCC(CC)COC(=O)c1ccccc1 (stereo not given),2.07%
8,COc1ccc(NS(=O)(=O)c2ccc(N)cc2)nn1,1.08%
9,CCCCCC(=O)OCC,0.838%
10,NS(=O)(=O)c1ccccc1OC(F)(F)F,8.06%
11,NC(=O)NC(=O)Cc1ccccc1,10.8%
12,O=C1OC(=O)c2ccccc21,-11.9%
13,Nc1c(NC/C=C\COc2cc(CN3CCCCC3)ccn2)c(=O)c1=O,-0.539% [at 28.5 µM]
14,CCC(C)(CCC(C)C)C(=O)[O-].CCC(C)(CCC(C)C)C(=O)[O-].[Zn+2] (stereo not given),-1.47%
15,C/C=C(\C)C(=O)OCC/C=C\CC,-1.07%
16,COc1ccc(OC)c(NC(=O)CC(C)=O)c1,3.91%
17,CC(C)CCC(=O)CCC(C)C,0.518%
18,CCCCOC(=O)C(=O)OCCCC,4.9%
19,CCS(=O)(=O)CCn1c([N+](=O)[O-])cnc1C,17.9%
20,CCC(=O)c1ccc(O)cc1,-1.14%
